This note sets out measurements from PubChem BioAssay (EPA / NIEHS).

Inconclusive results are not listed. Some compounds were tested as several samples or in several runs, with calls that do not always agree. Active and inactive are the calls of the source. Rule for the calls, unless noted: active = hit-call score of the fitted dose curve at least 0.9, where 1 is the maximum; inactive = score below 0.9.

One may read the AC50 as the midpoint of the concentration-response curve, whichever way the signal moves.

The first assay deals with human Peroxisome Proliferator-activated Receptor delta (PPARd), PPARD (gene 5467) (UniProt Q03181). As to the kind of experiment: ATG_PPARd_TRANS: Attagene TRANS-FACTORIAL HepG2 Assay for human Peroxisome Proliferator-activated Receptor delta (PPARd) (AID 2283002; active = hit-call score of the fitted dose curve at least 0.9, where 1 is the maximum).
human Peroxisome Proliferator-activated Receptor delta (PPARd), PPARD (gene 5467), sequence (Q03181 whole entry, looked up): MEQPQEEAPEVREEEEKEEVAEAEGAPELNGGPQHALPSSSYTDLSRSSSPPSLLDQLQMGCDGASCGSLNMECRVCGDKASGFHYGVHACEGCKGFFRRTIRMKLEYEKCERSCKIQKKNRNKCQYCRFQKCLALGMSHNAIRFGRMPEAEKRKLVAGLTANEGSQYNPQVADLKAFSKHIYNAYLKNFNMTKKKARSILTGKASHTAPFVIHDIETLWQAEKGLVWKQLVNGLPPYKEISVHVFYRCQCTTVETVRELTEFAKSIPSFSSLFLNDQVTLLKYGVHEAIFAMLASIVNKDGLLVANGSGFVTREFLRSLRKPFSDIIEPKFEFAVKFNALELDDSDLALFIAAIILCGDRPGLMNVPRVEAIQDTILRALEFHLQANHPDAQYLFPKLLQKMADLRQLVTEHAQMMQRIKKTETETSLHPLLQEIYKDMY
Details: not given
The procedure, abridged:
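HepG2 cells transiently transfected with GAL4-UAS multiplexed reporter units driven by exogenous chimeric NR-GAL4 proteins; 24 h compound exposure. Reporter mRNA measured by RT-PCR, 6-FAM primer extension, HpaI digestion and capillary electrophoresis; gain of signal fitted relative to DMSO.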
Take `c1ccc2c(c1)-c1cccc3c1c-2cc1ccccc13`: the outcome was inactive.
On the same count and under the same terms, for `CCCCCOC(C)=O` the value was “inactive”; for `c1ccc(C(O[C@@H]2CCCN(CCc3ccc4c(c3)OCO4)C2)c2ccccc2)cc1`, “inactive”.
The same measure, in the same setting: for `FC(F)(F)COC(OCC(F)(F)F)OCC(F)(F)F` the value was “inactive”.
`CCc1cccc(CC)c1N`: the compound was classed as inactive.
On the same count and under the same terms, for `OCCNCCO` the value was “inactive”.
Still for that read-out and setting: for `Cc1nc(-c2ccccn2)ncc1C(=O)Nn1cc(C)c2cc(F)ccc21` the value was “inactive”.
Turning to `CCOC(N)=O`, the compound was classed as inactive.
With `FC(F)C(F)(F)COCC1CO1` (stereo not drawn), the compound was called inactive.
In the case of `OC(O)(C(F)C(O)(O)C(F)(F)F)C(F)(F)F`, the call was inactive.
Consider `CCCCC(CC)C(=O)OCCOCCOCCOC(=O)C(CC)CCCC` (stereo not drawn), for which the compound was classed as inactive.
The same measure, in the same setting: to `CCCCOC(=O)c1ccccc1` belongs “inactive”; to `O=C1CN(N=Cc2ccc([N+](=O)[O-])o2)C(=O)N1`, “inactive”.

Read-out in a further assay: Intercellular Adhesion Molecule 1 (ICAM1), ICAM1 (gene 3383)
The assay can be described thus: BSK_3C_ICAM1: BioMAP Diversity Plus: 3C Assay for Intercellular Adhesion Molecule 1 (ICAM1) Biomarker Activity (AID 2283003). The conditions noted are these: primary human endothelial cells (HUVEC); actives raise or lower the signal. The procedure, abridged: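 Using DMSO as baseline, bidirectional curve fitting was applied to ICAM-1 ELISA signals from HUVEC in the 3C system, measured 24 h after compound addition.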
Regarding `CCCCCCOC(=O)CC(CC(=O)OCCCCCC)(OC(=O)CCC)C(=O)OCCCCCC`, the result was inactive.
`COCc1nnc(-c2ccc[n+]([O-])c2)n1-c1c(Cl)c(Cl)cc2[nH]c(=O)c(=O)[nH]c12`: the result was inactive.
Still for that read-out and setting: for `OCCOCCOCCO` the value was “inactive”; for `CC(C)CC(C)O` (stereo not drawn), “inactive”.
As for `NC(=O)N1c2ccccc2C=Cc2ccccc21`, the result was inactive.
Still for that read-out and setting: for `OC(Cn1cncn1)(Cn1cncn1)c1ccc(F)cc1F` the value was “inactive”; for `CCOC(N)=O`, “inactive”.
Same read-out and setting: for `COS(C)(=O)=O` the value was “inactive”.
Still for that read-out and setting: for `CC(C)C(=O)Nc1ccc([N+](=O)[O-])c(C(F)(F)F)c1` the value was “inactive”; for `OC[C@H]1O[C@@H]2O[C@H]3[C@H](O)[C@@H](O)[C@@H](O[C@H]4[C@H](O)[C@@H](O)[C@@H](O[C@H]5[C@H](O)[C@@H](O)[C@@H](O[C@H]6[C@H](O)[C@@H](O)[C@@H](O[C@H]7[C@H](O)[C@@H](O)[C@@H](O[C@H]1[C@H](O)[C@H]2O)O[C@@H]7CO)O[C@@H]6CO)O[C@@H]5CO)O[C@@H]4CO)O[C@@H]3CO`, “inactive”.

In a further assay the target is human Retinoic Acid Receptor beta (RARb), RARB (gene 5915) (UniProt P10826). As to the kind of experiment: ATG_RARb_TRANS: Attagene TRANS-FACTORIAL HepG2 Assay for human Retinoic Acid Receptor beta (AID 2283004; active = hit-call score of the fitted dose curve at least 0.9, where 1 is the maximum).
human Retinoic Acid Receptor beta (RARb), RARB (gene 5915), sequence (P10826 whole entry, looked up): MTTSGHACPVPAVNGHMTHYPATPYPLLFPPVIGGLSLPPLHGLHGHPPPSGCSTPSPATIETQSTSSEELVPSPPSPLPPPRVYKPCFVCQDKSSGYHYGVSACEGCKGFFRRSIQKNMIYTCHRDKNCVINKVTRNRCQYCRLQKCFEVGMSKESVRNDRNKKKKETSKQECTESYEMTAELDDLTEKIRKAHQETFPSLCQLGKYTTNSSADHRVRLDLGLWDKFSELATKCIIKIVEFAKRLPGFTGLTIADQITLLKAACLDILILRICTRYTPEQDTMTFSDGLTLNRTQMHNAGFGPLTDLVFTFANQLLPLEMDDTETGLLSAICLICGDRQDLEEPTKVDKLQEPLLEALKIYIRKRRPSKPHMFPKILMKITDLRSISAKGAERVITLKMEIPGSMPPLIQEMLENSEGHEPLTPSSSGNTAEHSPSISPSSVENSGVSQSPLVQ
Details: not given
The procedure, abridged: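 HepG2 cells were transiently transfected with GAL4-UAS reporter units that report activity of exogenous chimeric NR-Gal4 proteins, then exposed to compound for 24 h. Reporter mRNA was quantified by RT-PCR with capillary electrophoresis fluorescence, as gain of signal over DMSO.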
Consider `FC(F)(F)COC(OCC(F)(F)F)OCC(F)(F)F`, for which the compound was classed as inactive.
The same measure, in the same setting: to `NC(=O)N1c2ccccc2C=Cc2ccccc21` belongs “inactive”; to `Cc1nc(-c2ccccn2)ncc1C(=O)Nn1cc(C)c2cc(F)ccc21`, “inactive”; to `OC(O)(C(F)C(O)(O)C(F)(F)F)C(F)(F)F`, “inactive”.
The same measure, in the same setting: for `OC[C@H]1O[C@@](CO)(O[C@H]2O[C@H](CO)[C@@H](O)[C@H](O)[C@H]2O)[C@@H](O)[C@@H]1O` the value was “inactive”.

The target of the next assay is Retinoic acid receptor alpha (Homo sapiens) (UniProt P10276). As to the kind of experiment: ATG_RARa_TRANS: Attagene TRANS-FACTORIAL HepG2 Assay for human Retinoic Acid Receptor alpha (RARa) (AID 2283005; active = hit-call score of the fitted dose curve at least 0.9, where 1 is the maximum).
Retinoic acid receptor alpha (Homo sapiens), sequence (P10276 whole entry, looked up): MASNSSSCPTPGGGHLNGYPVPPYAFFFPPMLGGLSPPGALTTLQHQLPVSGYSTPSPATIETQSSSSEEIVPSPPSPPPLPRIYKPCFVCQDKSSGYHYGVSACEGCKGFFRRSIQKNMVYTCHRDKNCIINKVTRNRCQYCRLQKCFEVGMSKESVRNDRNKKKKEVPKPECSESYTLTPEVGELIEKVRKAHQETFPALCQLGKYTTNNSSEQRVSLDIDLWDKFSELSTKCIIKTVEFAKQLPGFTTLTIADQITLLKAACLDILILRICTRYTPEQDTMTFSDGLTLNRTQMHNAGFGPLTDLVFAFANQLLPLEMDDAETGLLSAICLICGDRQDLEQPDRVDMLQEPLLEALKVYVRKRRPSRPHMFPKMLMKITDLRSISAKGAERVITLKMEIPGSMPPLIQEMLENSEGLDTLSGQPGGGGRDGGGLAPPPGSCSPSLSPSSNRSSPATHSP
Details: not given
The procedure, abridged: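 HepG2 transiently transfected with multiplex GAL4-UAS reporter units including a human RARa–GAL4 chimera; 24 h compound exposure. Reporter mRNA quantified by RT-PCR, 6-FAM labeling and capillary electrophoresis; gain of signal versus DMSO.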
Take `c1ccc2c(c1)-c1cccc3c1c-2cc1ccccc13`: the outcome was inactive.
The same measure, in the same setting: to `FC(F)(F)COC(OCC(F)(F)F)OCC(F)(F)F` belongs “inactive”; to `CC(C)CC(C)O` (stereo not drawn), “inactive”.
Still for that read-out and setting: for `NC(=O)N1c2ccccc2C=Cc2ccccc21` the value was “inactive”; for `CCCCC(CC)C(=O)OCCOCCOCCOC(=O)C(CC)CCCC` (stereo not drawn), “inactive”.
Still for that read-out and setting: for `OC[C@H]1O[C@@H]2O[C@H]3[C@H](O)[C@@H](O)[C@@H](O[C@H]4[C@H](O)[C@@H](O)[C@@H](O[C@H]5[C@H](O)[C@@H](O)[C@@H](O[C@H]6[C@H](O)[C@@H](O)[C@@H](O[C@H]7[C@H](O)[C@@H](O)[C@@H](O[C@H]1[C@H](O)[C@H]2O)O[C@@H]7CO)O[C@@H]6CO)O[C@@H]5CO)O[C@@H]4CO)O[C@@H]3CO` the value was “inactive”.

Read-out in another assay: not listed separately
As to the kind of experiment: BSK_3C_Proliferation: Cell Proliferation Assessment in the BioMAP Diversity Plus: 3C Assay (AID 2283006).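 For AC50: potency may reflect either rise or fall in cell number versus DMSO.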 Particulars: primary human endothelial cells (HUVEC). The gist of the method: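 Measured here: sulforhodamine B (0.1%) staining of TCA-fixed sub-confluent umbilical vein endothelial cultures 48 h post-dosing, absorbance 560 nm. DMSO served as negative control and baseline; both signal gain and loss were modelled.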
`CCCCCCOC(=O)CC(CC(=O)OCCCCCC)(OC(=O)CCC)C(=O)OCCCCCC`: the outcome was inactive.
For `COCc1nnc(-c2ccc[n+]([O-])c2)n1-c1c(Cl)c(Cl)cc2[nH]c(=O)c(=O)[nH]c12`, the outcome was inactive.
The same measure, in the same setting: for `c1ccc2c(c1)-c1cccc3c1c-2cc1ccccc13` the value was “inactive”.
With `CCCCCOC(C)=O`, the AC50 is 20.8 µM (active).
On to `OCCOCCOCCO`, for which the result was inactive.
For the compound `c1ccc(C(O[C@@H]2CCCN(CCc3ccc4c(c3)OCO4)C2)c2ccccc2)cc1`, the AC50 is 28.5 µM (active).
Take `FC(F)(F)COC(OCC(F)(F)F)OCC(F)(F)F`: the outcome was inactive.
The same measure, in the same setting: to `CC[C@H](C)C(=O)O[C@H]1C[C@H](O)C=C2C=C[C@H](C)[C@H](CC[C@@H](O)C[C@@H](O)CC(=O)O)[C@H]21` belongs “inactive”; to `CCc1cccc(CC)c1N`, “inactive”.
Take `COc1cc2c(c(OC)c1OC)-c1ccc(OC)c(=O)cc1[C@@H](NC(C)=O)CC2`: the AC50 is 0.148 µM (active).
For `CC(C)CC(C)O` (stereo not drawn), the outcome was inactive.
The same measure, in the same setting: to `NC(=O)N1c2ccccc2C=Cc2ccccc21` belongs “inactive”; to `OCCNCCO`, “inactive”.
On the same count and under the same terms, to `OC(Cn1cncn1)(Cn1cncn1)c1ccc(F)cc1F` belongs “inactive”; to `CCCCCCCCN(C)C`, “inactive”.
In the case of `C=CN1CCCC1=O`, the result was inactive.
The same measure, in the same setting: for `Cc1nc(-c2ccccn2)ncc1C(=O)Nn1cc(C)c2cc(F)ccc21` the value was “inactive”; for `CCOC(N)=O`, “inactive”.
Turning to `FC(F)C(F)(F)COCC1CO1` (stereo not drawn), the outcome was inactive.
Turning to `OC(O)(C(F)C(O)(O)C(F)(F)F)C(F)(F)F`, the AC50 is 27.3 µM (active) and the result was inactive.
`NC(=O)NN=Cc1ccc([N+](=O)[O-])o1`: the result was inactive.
Still for that read-out and setting: for `CCCCC(CC)C(=O)OCCOCCOCCOC(=O)C(CC)CCCC` (stereo not drawn) the value was “inactive”; for `CCCCOC(=O)c1ccccc1`, “inactive”; for `COS(C)(=O)=O`, “inactive”.
The same measure, in the same setting: to `OC[C@H]1O[C@@](CO)(O[C@H]2O[C@H](CO)[C@@H](O)[C@H](O)[C@H]2O)[C@@H](O)[C@@H]1O` belongs “inactive”.
`CC(C)C(=O)Nc1ccc([N+](=O)[O-])c(C(F)(F)F)c1`: the outcome was inactive.
For `O=C1CN(N=Cc2ccc([N+](=O)[O-])o2)C(=O)N1`, the AC50 is 13.6 µM (active).
`OC[C@H]1O[C@@H]2O[C@H]3[C@H](O)[C@@H](O)[C@@H](O[C@H]4[C@H](O)[C@@H](O)[C@@H](O[C@H]5[C@H](O)[C@@H](O)[C@@H](O[C@H]6[C@H](O)[C@@H](O)[C@@H](O[C@H]7[C@H](O)[C@@H](O)[C@@H](O[C@H]1[C@H](O)[C@H]2O)O[C@@H]7CO)O[C@@H]6CO)O[C@@H]5CO)O[C@@H]4CO)O[C@@H]3CO`: the outcome was inactive.
